Assays:
Test in all cases: DAPPL (digital affinity profiling via proximity ligation, sequencing); 10 mM Tris-HCl pH 7.5, 50 mM NaCl, 1 mM DTT, 4% glycerol, room temperature, 30 min; GST-TFs on glutathione beads, 16-mer random dsDNA library, 0.1% formaldehyde crosslink after washing; high values mean tight binding
FLI1 = target: T1, FLI1 (Homo sapiens, UniProt Q01543 1-452); conditions: protein: recombinant; tags: N-terminal GST; dsDNA, one strand shown
T1 sequence: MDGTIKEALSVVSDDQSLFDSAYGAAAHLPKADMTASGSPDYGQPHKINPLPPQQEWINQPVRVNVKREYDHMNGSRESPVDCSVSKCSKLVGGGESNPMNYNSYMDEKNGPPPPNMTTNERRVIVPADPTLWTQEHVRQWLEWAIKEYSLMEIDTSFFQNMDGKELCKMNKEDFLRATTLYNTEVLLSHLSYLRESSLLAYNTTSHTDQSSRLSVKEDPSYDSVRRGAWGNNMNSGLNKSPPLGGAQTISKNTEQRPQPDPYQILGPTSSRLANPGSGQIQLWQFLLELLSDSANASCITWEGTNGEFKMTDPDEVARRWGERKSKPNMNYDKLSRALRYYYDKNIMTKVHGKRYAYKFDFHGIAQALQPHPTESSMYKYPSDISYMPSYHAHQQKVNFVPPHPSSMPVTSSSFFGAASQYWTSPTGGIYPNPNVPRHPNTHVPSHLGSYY
In short: (§1)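 GST fusions of human transcription factors were expressed in yeast and captured with glutathione beads. Once given DNA barcodes and pooled alongside a tag-only sample, they were incubated for 30 min at room temperature with 200 nmole of a random double-stranded 16-mer DNA library in Tris/NaCl/DTT/glycerol buffer, then washed, crosslinked (0.1% formaldehyde), proximity-ligated, PCR-amplified and sequenced on an Illumina NextSeq500. The binding signal of each hexamer is its read frequency for a factor divided by its frequency for the tag-only sample.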

ELK1 = target: T2, ELK1 (Homo sapiens, UniProt P19419 1-428); conditions: protein: recombinant; tags: N-terminal GST; dsDNA, one strand shown
T2 sequence: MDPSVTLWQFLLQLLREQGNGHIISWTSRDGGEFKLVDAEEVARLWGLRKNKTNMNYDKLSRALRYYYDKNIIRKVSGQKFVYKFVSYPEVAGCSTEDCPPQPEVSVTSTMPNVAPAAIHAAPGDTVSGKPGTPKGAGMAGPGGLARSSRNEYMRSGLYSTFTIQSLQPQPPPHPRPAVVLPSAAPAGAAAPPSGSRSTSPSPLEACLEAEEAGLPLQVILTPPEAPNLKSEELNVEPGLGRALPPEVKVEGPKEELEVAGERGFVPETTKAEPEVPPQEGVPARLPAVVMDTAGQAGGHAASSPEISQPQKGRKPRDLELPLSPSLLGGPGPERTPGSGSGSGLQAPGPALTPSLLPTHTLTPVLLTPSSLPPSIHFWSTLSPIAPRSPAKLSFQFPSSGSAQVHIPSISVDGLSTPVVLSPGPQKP
In short: as §1

GABPA = target: T3, GABPA (Homo sapiens, UniProt Q06546 1-454); conditions: protein: recombinant; tags: N-terminal GST; dsDNA, one strand shown
T3 sequence: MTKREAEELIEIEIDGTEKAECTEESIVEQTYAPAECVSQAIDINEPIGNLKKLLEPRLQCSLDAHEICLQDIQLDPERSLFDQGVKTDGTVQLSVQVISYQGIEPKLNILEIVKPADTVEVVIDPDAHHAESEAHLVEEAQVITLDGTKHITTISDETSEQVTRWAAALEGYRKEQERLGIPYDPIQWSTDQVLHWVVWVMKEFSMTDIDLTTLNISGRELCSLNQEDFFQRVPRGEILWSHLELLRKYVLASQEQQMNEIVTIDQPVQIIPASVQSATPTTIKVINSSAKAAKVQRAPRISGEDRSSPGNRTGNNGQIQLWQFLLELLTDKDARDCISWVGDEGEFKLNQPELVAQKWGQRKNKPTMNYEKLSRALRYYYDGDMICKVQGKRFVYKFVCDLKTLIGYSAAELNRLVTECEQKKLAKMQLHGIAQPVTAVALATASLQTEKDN
In short: as §1

ERG = target: T4, ERG (Homo sapiens, UniProt P11308 1-479); conditions: protein: recombinant; tags: N-terminal GST; dsDNA, one strand shown
T4 sequence: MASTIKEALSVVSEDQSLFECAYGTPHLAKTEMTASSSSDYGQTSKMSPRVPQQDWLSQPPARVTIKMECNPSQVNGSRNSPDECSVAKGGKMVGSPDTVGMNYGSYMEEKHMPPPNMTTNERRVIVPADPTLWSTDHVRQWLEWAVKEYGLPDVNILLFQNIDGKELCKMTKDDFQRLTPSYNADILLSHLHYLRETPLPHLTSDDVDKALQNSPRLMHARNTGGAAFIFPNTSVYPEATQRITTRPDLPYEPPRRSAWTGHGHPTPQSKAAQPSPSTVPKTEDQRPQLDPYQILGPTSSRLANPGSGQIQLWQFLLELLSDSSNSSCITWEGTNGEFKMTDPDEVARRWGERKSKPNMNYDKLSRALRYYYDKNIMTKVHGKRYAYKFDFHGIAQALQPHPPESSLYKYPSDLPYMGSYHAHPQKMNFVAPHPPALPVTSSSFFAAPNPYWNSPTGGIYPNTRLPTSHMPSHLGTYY
In short: as §1

ELF1 = ELF1 (Homo sapiens, UniProt P32519 1-619); conditions: protein: recombinant; tags: N-terminal GST; dsDNA, one strand shown
Sequence of ELF1 (P32519 whole entry): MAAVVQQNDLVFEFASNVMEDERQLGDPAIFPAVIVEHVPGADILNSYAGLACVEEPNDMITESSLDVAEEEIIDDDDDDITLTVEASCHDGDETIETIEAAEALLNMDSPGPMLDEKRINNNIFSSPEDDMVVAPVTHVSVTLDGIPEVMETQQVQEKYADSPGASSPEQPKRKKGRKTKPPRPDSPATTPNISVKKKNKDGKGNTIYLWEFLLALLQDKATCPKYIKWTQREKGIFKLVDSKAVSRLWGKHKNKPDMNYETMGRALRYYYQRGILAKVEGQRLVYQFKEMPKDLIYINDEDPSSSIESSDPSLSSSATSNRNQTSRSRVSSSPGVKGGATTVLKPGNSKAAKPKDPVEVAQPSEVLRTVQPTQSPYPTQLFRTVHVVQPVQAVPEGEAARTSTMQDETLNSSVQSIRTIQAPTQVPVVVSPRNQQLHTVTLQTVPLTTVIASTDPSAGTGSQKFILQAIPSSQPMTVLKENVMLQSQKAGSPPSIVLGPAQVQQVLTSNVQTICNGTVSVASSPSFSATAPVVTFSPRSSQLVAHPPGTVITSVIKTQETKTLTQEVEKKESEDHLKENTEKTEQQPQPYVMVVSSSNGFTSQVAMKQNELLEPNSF
In short: as §1

EHF = target: T5, EHF (Homo sapiens, UniProt Q9NZC4 1-300); conditions: protein: recombinant; tags: N-terminal GST; dsDNA, one strand shown
T5 sequence: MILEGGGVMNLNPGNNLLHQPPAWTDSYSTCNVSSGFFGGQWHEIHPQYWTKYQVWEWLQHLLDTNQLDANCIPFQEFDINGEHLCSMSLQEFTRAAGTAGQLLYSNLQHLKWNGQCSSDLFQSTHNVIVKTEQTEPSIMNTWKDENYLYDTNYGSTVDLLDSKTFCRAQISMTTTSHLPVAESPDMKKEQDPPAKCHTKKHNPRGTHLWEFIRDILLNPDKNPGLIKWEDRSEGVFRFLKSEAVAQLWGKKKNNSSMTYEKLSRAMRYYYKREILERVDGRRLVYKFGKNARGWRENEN
In short: as §1

SPI1 = SPI1 (Homo sapiens, UniProt P17947 1-270); conditions: protein: recombinant; tags: N-terminal GST; dsDNA, one strand shown
In short: as §1

SPIB = SPIB (Homo sapiens, UniProt Q01892 1-262); conditions: protein: recombinant; tags: N-terminal GST; dsDNA, one strand shown
Sequence of SPIB (Q01892 whole entry): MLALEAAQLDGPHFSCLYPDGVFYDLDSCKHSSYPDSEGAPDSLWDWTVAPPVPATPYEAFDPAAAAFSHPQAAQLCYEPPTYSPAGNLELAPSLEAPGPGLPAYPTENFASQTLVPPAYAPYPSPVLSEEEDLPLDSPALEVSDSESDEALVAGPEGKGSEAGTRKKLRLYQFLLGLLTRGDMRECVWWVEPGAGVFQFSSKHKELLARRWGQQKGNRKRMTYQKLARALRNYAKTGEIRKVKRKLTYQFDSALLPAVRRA
In short: as §1

ELK3 = target: T6, ELK3 (Homo sapiens, UniProt P41970 1-407); conditions: protein: recombinant; tags: N-terminal GST; dsDNA, one strand shown
T6 sequence: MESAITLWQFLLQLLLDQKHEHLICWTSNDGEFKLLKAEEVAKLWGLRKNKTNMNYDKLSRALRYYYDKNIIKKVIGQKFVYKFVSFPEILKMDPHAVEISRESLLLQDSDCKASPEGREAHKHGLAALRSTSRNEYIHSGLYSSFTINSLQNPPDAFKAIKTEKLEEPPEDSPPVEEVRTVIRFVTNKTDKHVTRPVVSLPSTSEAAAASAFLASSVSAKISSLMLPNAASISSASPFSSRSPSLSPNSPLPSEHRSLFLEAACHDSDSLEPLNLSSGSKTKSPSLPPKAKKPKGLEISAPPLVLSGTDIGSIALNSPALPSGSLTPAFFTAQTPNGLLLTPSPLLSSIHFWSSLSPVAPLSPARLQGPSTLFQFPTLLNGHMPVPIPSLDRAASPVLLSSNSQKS
In short: as §1

FEV = target: T7, FEV (Homo sapiens, UniProt Q99581 1-238); conditions: protein: recombinant; tags: N-terminal GST; dsDNA, one strand shown
T7 sequence: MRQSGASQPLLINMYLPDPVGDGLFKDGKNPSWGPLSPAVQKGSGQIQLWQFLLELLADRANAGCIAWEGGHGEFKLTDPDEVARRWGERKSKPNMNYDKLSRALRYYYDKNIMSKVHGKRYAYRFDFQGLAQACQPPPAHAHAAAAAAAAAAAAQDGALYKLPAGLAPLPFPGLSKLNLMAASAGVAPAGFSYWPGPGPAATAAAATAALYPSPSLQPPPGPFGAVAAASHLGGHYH
In short: as §1

ETV5 = ETV5 (Homo sapiens, UniProt P41161 1-510); conditions: protein: recombinant; tags: N-terminal GST; dsDNA, one strand shown
Sequence of ETV5 (P41161 whole entry): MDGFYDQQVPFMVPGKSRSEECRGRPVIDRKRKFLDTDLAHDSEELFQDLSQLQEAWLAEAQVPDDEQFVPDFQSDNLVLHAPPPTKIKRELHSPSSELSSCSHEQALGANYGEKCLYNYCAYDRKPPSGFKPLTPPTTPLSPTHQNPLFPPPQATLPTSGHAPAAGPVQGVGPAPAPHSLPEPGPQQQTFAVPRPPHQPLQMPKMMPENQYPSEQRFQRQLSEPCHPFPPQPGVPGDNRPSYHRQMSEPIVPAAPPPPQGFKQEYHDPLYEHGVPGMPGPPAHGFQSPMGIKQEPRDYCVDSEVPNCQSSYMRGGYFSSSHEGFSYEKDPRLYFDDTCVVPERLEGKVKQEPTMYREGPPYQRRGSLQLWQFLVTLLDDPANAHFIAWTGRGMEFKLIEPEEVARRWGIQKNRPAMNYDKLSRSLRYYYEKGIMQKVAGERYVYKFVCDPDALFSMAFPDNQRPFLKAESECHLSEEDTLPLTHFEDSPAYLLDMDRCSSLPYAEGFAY
In short: as §1

HSF1 = HSF1 (Homo sapiens, UniProt Q00613 1-529); conditions: protein: recombinant; tags: N-terminal GST; chain copies: 3; dsDNA, one strand shown
Sequence of HSF1 (Q00613 whole entry): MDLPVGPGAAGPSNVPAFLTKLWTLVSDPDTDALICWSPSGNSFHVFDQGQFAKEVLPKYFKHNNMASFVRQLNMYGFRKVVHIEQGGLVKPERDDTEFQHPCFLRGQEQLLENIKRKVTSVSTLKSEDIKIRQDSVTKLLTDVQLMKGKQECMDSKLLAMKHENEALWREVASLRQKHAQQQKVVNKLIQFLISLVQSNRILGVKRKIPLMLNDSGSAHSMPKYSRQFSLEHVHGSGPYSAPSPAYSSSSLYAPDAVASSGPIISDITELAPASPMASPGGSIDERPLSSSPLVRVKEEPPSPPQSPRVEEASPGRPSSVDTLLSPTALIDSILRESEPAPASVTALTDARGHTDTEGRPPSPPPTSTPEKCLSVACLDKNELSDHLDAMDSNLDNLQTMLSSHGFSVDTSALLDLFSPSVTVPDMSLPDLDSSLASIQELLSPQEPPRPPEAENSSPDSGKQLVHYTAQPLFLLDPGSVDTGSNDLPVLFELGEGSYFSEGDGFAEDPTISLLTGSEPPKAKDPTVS
In short: as §1

SPIC = target: T8, SPIC (Homo sapiens, UniProt Q8N5J4 1-248); conditions: protein: recombinant; tags: N-terminal GST; dsDNA, one strand shown
T8 sequence: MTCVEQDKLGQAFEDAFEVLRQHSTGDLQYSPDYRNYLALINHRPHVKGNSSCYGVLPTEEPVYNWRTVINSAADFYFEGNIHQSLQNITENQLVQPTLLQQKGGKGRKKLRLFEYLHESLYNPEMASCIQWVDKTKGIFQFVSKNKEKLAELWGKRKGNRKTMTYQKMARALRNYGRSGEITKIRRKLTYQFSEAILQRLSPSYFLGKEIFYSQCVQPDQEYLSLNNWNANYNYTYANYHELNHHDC
In short: as §1

ELF4 = ELF4 (Homo sapiens, UniProt Q99607 1-663); conditions: protein: recombinant; tags: N-terminal GST; dsDNA, one strand shown
Sequence of ELF4 (Q99607 whole entry): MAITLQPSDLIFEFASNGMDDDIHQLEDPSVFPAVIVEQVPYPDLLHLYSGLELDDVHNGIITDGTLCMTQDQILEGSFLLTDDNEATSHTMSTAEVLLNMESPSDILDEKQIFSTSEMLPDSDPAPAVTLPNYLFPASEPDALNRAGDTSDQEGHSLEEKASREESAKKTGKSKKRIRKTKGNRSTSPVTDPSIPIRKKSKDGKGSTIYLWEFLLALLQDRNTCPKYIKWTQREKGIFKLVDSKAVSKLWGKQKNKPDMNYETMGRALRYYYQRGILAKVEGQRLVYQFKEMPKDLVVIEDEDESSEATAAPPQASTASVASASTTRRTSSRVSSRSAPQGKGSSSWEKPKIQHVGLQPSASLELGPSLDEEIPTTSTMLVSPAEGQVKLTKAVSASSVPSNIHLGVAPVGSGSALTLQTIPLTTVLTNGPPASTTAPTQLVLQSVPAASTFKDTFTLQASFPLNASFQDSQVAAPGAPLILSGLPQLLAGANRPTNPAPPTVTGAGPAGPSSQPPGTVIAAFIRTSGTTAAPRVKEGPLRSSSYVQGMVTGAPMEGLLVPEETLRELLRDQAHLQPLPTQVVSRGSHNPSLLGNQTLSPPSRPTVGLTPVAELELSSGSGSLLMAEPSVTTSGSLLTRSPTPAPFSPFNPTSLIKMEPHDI
In short: as §1

ELK4 = target: T9, ELK4 (Homo sapiens, UniProt P28324-2 1-405); conditions: protein: recombinant; tags: N-terminal GST; dsDNA, one strand shown
T9 sequence: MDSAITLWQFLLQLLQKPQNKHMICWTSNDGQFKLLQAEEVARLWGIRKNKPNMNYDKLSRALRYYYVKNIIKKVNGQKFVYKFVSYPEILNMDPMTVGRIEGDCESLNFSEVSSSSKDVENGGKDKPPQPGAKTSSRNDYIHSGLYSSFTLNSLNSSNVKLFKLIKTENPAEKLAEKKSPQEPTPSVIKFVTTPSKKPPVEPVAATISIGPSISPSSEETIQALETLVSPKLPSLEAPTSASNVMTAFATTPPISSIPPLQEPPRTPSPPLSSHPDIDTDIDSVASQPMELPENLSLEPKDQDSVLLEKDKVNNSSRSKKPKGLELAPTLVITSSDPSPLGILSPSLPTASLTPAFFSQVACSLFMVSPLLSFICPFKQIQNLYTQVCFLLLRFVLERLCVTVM
In short: as §1

ETV2 = target: T10, ETV2 (Homo sapiens, UniProt O00321 1-342); conditions: protein: recombinant; tags: N-terminal GST; dsDNA, one strand shown
T10 sequence: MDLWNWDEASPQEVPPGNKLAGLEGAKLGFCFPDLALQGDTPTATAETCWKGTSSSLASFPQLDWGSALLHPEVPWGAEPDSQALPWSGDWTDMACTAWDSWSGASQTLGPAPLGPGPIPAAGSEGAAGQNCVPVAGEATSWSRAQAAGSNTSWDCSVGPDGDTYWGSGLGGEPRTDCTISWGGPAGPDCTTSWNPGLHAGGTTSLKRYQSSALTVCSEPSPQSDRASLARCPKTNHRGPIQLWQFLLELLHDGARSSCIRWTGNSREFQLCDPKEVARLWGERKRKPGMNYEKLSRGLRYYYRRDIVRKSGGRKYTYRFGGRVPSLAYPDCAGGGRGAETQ
In short: as §1

ELF3 = target: T11, ELF3 (Homo sapiens, UniProt P78545 1-371); conditions: protein: recombinant; tags: N-terminal GST; dsDNA, one strand shown
T11 sequence: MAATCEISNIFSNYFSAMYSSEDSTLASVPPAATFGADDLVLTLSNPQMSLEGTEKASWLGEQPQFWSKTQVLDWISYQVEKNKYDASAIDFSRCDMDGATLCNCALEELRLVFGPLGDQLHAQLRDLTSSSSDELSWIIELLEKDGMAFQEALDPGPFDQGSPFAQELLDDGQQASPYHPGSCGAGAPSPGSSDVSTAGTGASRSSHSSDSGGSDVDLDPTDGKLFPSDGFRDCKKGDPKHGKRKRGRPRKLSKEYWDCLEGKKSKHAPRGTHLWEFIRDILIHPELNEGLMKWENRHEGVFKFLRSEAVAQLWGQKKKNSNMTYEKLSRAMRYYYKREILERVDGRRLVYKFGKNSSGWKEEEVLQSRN
In short: as §1

CRX = CRX (Homo sapiens, UniProt O43186 1-299); conditions: protein: recombinant; tags: N-terminal GST; dsDNA, one strand shown
Sequence of CRX (O43186 whole entry): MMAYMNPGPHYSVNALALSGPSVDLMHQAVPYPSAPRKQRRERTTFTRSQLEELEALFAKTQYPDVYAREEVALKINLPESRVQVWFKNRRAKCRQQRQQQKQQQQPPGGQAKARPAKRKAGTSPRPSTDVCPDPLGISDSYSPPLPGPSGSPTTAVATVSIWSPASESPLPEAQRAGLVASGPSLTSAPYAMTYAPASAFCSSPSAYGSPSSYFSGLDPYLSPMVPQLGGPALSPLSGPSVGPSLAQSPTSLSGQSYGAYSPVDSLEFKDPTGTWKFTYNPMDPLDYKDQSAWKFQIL
In short: as §1

ETV1 = ETV1 (Homo sapiens, UniProt P50549 1-477); conditions: protein: recombinant; tags: N-terminal GST; dsDNA, one strand shown
Sequence of ETV1 (P50549 whole entry): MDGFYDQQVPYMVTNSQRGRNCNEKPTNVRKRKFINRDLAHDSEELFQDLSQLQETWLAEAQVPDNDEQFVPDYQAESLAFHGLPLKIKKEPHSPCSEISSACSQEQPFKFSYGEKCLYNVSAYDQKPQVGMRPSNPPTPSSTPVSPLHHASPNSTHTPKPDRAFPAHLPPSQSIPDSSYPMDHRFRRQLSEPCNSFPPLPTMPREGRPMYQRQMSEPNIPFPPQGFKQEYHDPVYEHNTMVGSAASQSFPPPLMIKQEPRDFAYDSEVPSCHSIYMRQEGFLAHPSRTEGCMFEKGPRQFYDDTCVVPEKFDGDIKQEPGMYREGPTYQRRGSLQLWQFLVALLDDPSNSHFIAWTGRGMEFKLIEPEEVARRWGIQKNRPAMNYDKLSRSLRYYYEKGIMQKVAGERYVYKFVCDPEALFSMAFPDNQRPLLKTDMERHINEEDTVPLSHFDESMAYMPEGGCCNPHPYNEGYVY
In short: as §1

**Q.** What does the source list for CGAAGC?
**A.** binding signal (FLI1): 1.39 fold enrichment (6-mer frequency, TF over GST control); binding signal (ELK1): 1.36 fold enrichment (6-mer frequency, TF over GST control); binding signal (GABPA): 1.36 fold enrichment (6-mer frequency, TF over GST control); binding signal (ERG): 1.23 fold enrichment (6-mer frequency, TF over GST control); binding signal (ELF1): 1.34 fold enrichment (6-mer frequency, TF over GST control); binding signal (EHF): 1.26 fold enrichment (6-mer frequency, TF over GST control); binding signal (SPI1): 1.2 fold enrichment (6-mer frequency, TF over GST control); binding signal (SPIB): 1.22 fold enrichment (6-mer frequency, TF over GST control); binding signal (ELK3): 1.49 fold enrichment (6-mer frequency, TF over GST control); binding signal (FEV): 1.23 fold enrichment (6-mer frequency, TF over GST control); binding signal (ETV5): 1.31 fold enrichment (6-mer frequency, TF over GST control); binding signal (HSF1): 1.64 fold enrichment (6-mer frequency, TF over GST control); binding signal (SPIC): 1.46 fold enrichment (6-mer frequency, TF over GST control); binding signal (ELF4): 1.44 fold enrichment (6-mer frequency, TF over GST control); binding signal (ELK4): 1.48 fold enrichment (6-mer frequency, TF over GST control); binding signal (ETV2): 1.3 fold enrichment (6-mer frequency, TF over GST control); binding signal (ELF3): 1.23 fold enrichment (6-mer frequency, TF over GST control); binding signal (CRX): 1.19 fold enrichment (6-mer frequency, TF over GST control); binding signal (ETV1): 1.29 fold enrichment (6-mer frequency, TF over GST control)
